Measurements taken from the supplement of paper PMC7156485.
Values joined by “and” are separate entries in the source; they are usually repeats but may differ in a detail not shown here. Equal values may be shown once. ± gives the standard deviation of the averaged measurements.

Assays:
Conditions in all cases: concentration: 10 µM; 24 h
[1] = test system: HCC1569; test: cell number relative to DMSO (% of DMSO); higher = more cells (less growth inhibition / toxicity)
Outline: (§1)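 Compounds were applied at 10 µM for 24 h at 37 °C, in triplicate, to HCC1569 and TDF cells. The cells were then fixed and stained for H1.0, and nuclei were counterstained with DAPI. Nuclear H1.0 intensity or cell number is reported relative to the plate control as a percent, taking the median of replicates. Smoothing for positional effects was applied to HCC1569 values only.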

[2] = test system: TDF; test: as above
Outline: as §1

[3] = test system: TDF; test: H1.0 immunofluorescence intensity relative to DMSO (% of DMSO); higher = stronger H1.0 induction, active = 120 or more
Outline: as §1

[4] = test system: HCC1569; test: H1.0 immunofluorescence intensity relative to DMSO (% of DMSO); higher = stronger H1.0 induction, active = 140 or more
Outline: as §1
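Wherever H1.0 immunofluorescence intensity relative to DMSO is given: TDF is a line of transformed human dermal fibroblasts of mesenchymal origin.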
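Wherever cell number relative to DMSO is given: TDF denotes transformed human dermal fibroblasts of mesenchymal origin.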

Row | Structure (SMILES) | cell number [1] | cell number [2] | H1.0 immunofluorescence intensity [3] | H1.0 immunofluorescence intensity [4]
1 | CCCCCC=CCC=CC=CC=CC(SCC(NC(=O)CCC(N)C(=O)O)C(=O)NCC(=O)O)C(O)CCCC(=O)O (centres undefined) [Leukotriene C4] | 99.8 | 92.2 | 90.1 (inactive) | 105 (inactive)
2 | CCCCCCCCCCCCCCC(C(=O)O)=C(C)C(=O)O [Chaetomellic acid A] | 102 | 93.6 | 104 (inactive) | 100 (inactive)
3 | CC(C)C(N)C(=O)OCCOCn1cnc2c(=O)nc(N)[nH]c21 (centres undefined) [Valaciclovir] | 99.8 | 104 | 102 (inactive) | 109 (inactive)
4 | NS(=O)(=O)c1cccc2c1c([N+](=O)[O-])cc1nc([O-])c([O-])nc12.[Na+].[Na+] [NBQX disodium] | 104 | 103 | 93.8 (inactive) | 91.8 (inactive)
5 | O=c1cc(-c2ccccc2)[nH]c2nc(Cl)ccc12 [7-Chloro-4-hydroxy-2-phenyl-1,8-naphthyridine] | 76.7 | 20.4 | 141 (active) | 116 (inactive)
6 | Cl.O=C(O)C1=CCNCC1 [Isoguvacine hydrochloride] | 106 | 108 | 106 (inactive) | 98.2 (inactive)
7 | CC(=O)Oc1ccccc1C(=O)O [Acetylsalicylic acid] | 101 | 98.8 | 89.6 (inactive) | 88.3 (inactive)
8 | CN(C)c1ccc(C=C2C(=O)Nc3ccccc32)cc1 | 95.9 and 109 and 98.8 | 86.6 and 102 and 98.2 | 97 (inactive) and 108 (inactive) and 101 (inactive) | 114 (inactive) and 102 (inactive) and 125 (inactive)
9 | CC(C)OC(=O)C(C)(C)Oc1ccc(C(=O)c2ccc(Cl)cc2)cc1 [Fenofibrate] | 99.6 ± 2.2 | 106.6 ± 0.69 | 95 (inactive) | 109 (inactive)
10 | Nc1ccc(O)c(C(=O)O)c1 [5-Aminosalicylic acid] | 107 | 103 | – | –
11 | COc1cc(C(=O)OC2CC(C)=CCCC(C)=CC(O)C2C(C)C)ccc1O (centres undefined) [Tschimganidin] | 102 | 101 | 96.2 (inactive) | 86.8 (inactive)
12 | O=C(O)CCCC=CCC1C(O)CC(O)C1C=CC(O)COc1cccc(Cl)c1.[Na] (centres undefined) | 99.8 | 98.7 | 96.8 (inactive) | 92.6 (inactive)
13 | Nc1ccc(C(=O)O)c(O)c1 [4-Aminosalicylic acid] | 105 | 98.2 | – | –
14 | Oc1ccc(Cn2cc[nH]c2=S)cc1 [1-(4-Hydroxybenzyl)imidazole-2-thiol] | 102 | 101 | 95.7 (inactive) | 96.1 (inactive)
15 | Cc1cccc(C)c1OCC(C)N.Cl (centres undefined) [Mexiletene hydrochloride] | 104 | 104 | 87.8 (inactive) | 94.3 (inactive)
16 | COc1cc2c(Nc3ccc(Br)cc3F)ncnc2cc1OCC1CCN(C)CC1 [Vandetanib] | 54.4 | 65.4 | 108 (inactive) | 142 (active)
17 | Br.C=CCN1CCc2c(cc(O)c(O)c2Cl)C(c2ccccc2)C1 (racemic) | 94.1 | 79.4 | 96.2 (inactive) | 107 (inactive)
18 | O=c1onc2n1-c1cc(Br)ccc1OC2 | 97.4 | 104 | 94 (inactive) | 96 (inactive)
19 | CCCCCC=CC=C1C(=O)C=CC1CC=CCCCC(=O)O (centres undefined) [15d-Prostaglandin J2] | 98.9 | 102 | 97.5 (inactive) | 104 (inactive)
20 | Cc1cn(C2CC(N=[N+]=[N-])C(CO)O2)c(=O)[nH]c1=O (centres undefined) [3'-Azido-3'-deoxythymidine] | 104.8 ± 0.49 | 101 ± 7.6 | 96.8 (inactive) | 97.8 (inactive)
21 | CC12C=CC(=O)C=C1CCC1C2C(O)CC2(C)C1CCC2(O)C(=O)CO (centres undefined) [Prednisolone] | 100 | 99.4 | 84.9 (inactive) | 115 (inactive)
22 | Cl.Cn1c(=O)c(Oc2ccc(F)cc2F)cc2cnc(NC3CCOCC3)nc21 | 99.9 | 99.2 | 89 (inactive) | 102 (inactive)
23 | COc1cc2c(cc1OC)C1C(C)c3ccc(OC)c(OC)c3CN1CC2 (centres undefined) [Corydaline] | 96.9 | 106 | 94.4 (inactive) | 84.2 (inactive)
24 | CCCCS(=N)(=O)CCC(N)C(=O)O (racemic) [DL-Buthionine-[S,R]-sulfoximine] | 102 | 102 | 97.8 (inactive) | 99.9 (inactive)
25 | CC(=O)NC(Cc1c[nH]c2ccccc12)C(=O)OCc1cc(C(F)(F)F)cc(C(F)(F)F)c1 (centres undefined) | 102 | 103 | 93.2 (inactive) | 90.8 (inactive)
26 | O=C1NC(=O)C(c2c[nH]c3ccccc23)=C1c1c[nH]c2ccccc12 [Bisindolylmaleimide IV] | 91.2 | 119 | 94.7 (inactive) | 136 (inactive)

Row | Structure (SMILES) | cell number [1] | cell number [2] | H1.0 immunofluorescence intensity [3] | H1.0 immunofluorescence intensity [4]
27 | Cc1cn(-c2cc(NC(=O)c3ccc(C)c(Nc4nccc(-c5cccnc5)n4)c3)cc(C(F)(F)F)c2)cn1 [Nilotinib] | 100 | 73.5 | 101 (inactive) | 94.2 (inactive)
28 | CC(C=CC1(O)C(C)=CC(=O)CC1(C)C)=CC(=O)O (racemic) | 103 | 103 | 99.5 (inactive) | 88.1 (inactive)
29 | CCCCCCCCC=CCCCCCCCC(=O)O [9(Z)-Octadecenoic acid] | 104 | 97.1 | 97.5 (inactive) | 103 (inactive)
30 | Nc1ncnc2c1nc(Sc1ccc(Cl)cc1)n2C1OC2COP(=O)([O-])OC2C1O.[Na+] (centres undefined) [8-(4-Chlorophenylthio)-cAMP sodium] | 104 | 106 | 93.1 (inactive) | 85.1 (inactive)
31 | O=C(O)c1cc(=O)c2ccc(Cl)cc2[nH]1 [7-Chlorokynurenic acid] | 96.9 | 105 | 92 (inactive) | 91 (inactive)
32 | CCCCCCCCC#CCC#CCC#CCCCC(=O)O [5,8,11-Eicosatriynoic acid] | 97.5 ± 3.3 | 97.3 ± 8 | 107 (inactive) | 98.5 (inactive)
33 | O=S(=O)(c1cccc2cnccc12)N1CCCNCC1 | 107 | 102 | 88 (inactive) | 98.2 (inactive)
34 | COc1ccc2cc(CCC(C)=O)ccc2c1 [Nabumetone] | 107 | 97.4 | 93.8 (inactive) | 111 (inactive)
35 | NC1CCCCC1N.O=C([O-])C(=O)[O-].[Pt+2] (centres undefined) [Oxaliplatin] | 87.5 ± 5.5 | 87.2 ± 18 | 97.9 (inactive) | 121 (inactive)
36 | CCCCCCCCCCCCCCCC(=O)O [Hexadecanoic acid] | 97.3 | 92.6 | 104 (inactive) | 97.9 (inactive)
37 | COc1cc2ncnc(Nc3ccc(Cl)cc3Cl)c2cc1OC [Ste11 MAPKKK Activation Inhibitor] | 83.8 | 97.5 | 89.8 (inactive) | 130 (inactive)
38 | CC(COc1ccccc1)N(CCCl)Cc1ccccc1.Cl (centres undefined) [Phenoxybenzamine.HCl] | 106 | 103 | 97.7 (inactive) | 102 (inactive)
39 | CCCCC(C)(O)CC=CC1C(O)CC(=O)C1CCCCCCC(=O)O (centres undefined) [Misoprostol, free acid] | 100 | 85.8 | 95.6 (inactive) | 98.8 (inactive)
40 | CCCCCCCCC=CCCCCCCCCCCCCC(=O)O [14(Z)-Tricosenoic acid] | 100 | 106 | 100 (inactive) | 101 (inactive)
41 | O=c1cc(N2CCNCC2)oc2c(-c3ccccc3)cccc12 | 101 | 98.3 | 92.8 (inactive) | 136 (inactive)
42 | CCOC(=O)c1csc(Nc2ccc(Cl)cc2)n1 [ethyl 2-(4-chloroanilino)-1,3-thiazole-4-carboxylate] | 97 | 99.4 | 99.7 (inactive) | 113 (inactive)
43 | N#Cc1c(O)c2c(-c3ccc(-c4ccccc4O)cc3)csc2[nH]c1=O | 102 | 92.5 | 98.8 (inactive) | 96.3 (inactive)
44 | CCC(=O)OC1(C(=O)SCF)C(C)CC2C3CC(F)C4=CC(=O)C=CC4(C)C3(F)C(O)CC21C (centres undefined) | 98.9 | 105 | 86.8 (inactive) | 116 (inactive)
45 | O.c1cnc2c(c1)ccc1cccnc12 [1,10-Phenanthroline monohydrate] | 77.2 | 44.8 | 108 (inactive) | 93.9 (inactive)
46 | CC(CCc1ccc(O)cc1)NCCc1ccc(O)c(O)c1.Cl (centres undefined) [Dobutamine.HCl] | 104 | 111 | 83.4 (inactive) | 105 (inactive)
47 | O=c1oc2ccccc2c(O)c1Cc1c(O)c2ccccc2oc1=O [Dicoumarol] | 99.6 | 94.5 | 99 (inactive) | 98.4 (inactive)
48 | CC(C)(Oc1ccc(C2CC2(Cl)Cl)cc1)C(=O)O (centres undefined) [Ciprofibrate] | 104 | 110 | 97.8 (inactive) | 98.1 (inactive)
49 | O=c1cc(-c2ccc(O)cc2)oc2c(C3OC(CO)C(O)C(O)C3O)c(O)cc(O)c12 (centres undefined) [Vitexin] | 101 | 100 | 99.5 (inactive) | 85.1 (inactive)
50 | C=CC1(C)CC(=O)C2(O)C(C)(O1)C(OC(C)=O)C(O)C1C(C)(C)CCC(O)C12C (centres undefined) [Forskolin] | 89.77 ± 0.53 | 105 ± 3.9 | 88.8 (inactive) | 96.6 (inactive)
51 | CCCS(=O)(=O)Nc1ccc(F)c(C(=O)c2c[nH]c3ncc(Cl)cc23)c1F | 96.8 | 92.9 | 105 (inactive) | 111 (inactive)
52 | Cl.c1ccc2c(c1)CCCC2C1=NCCN1 (centres undefined) [Tetrahydrozoline hydrochloride] | 101 | 98.1 | 89.8 (inactive) | 98.3 (inactive)
